Rows were chosen to be rich in hits. Some 4% of all compounds tested hit in one or more screens of this group.
TWEAK Fn14 block – inhibitors of TWEAK-Fn14 interaction signaling; TWEAK-stimulated Fn14 reporter cells, luciferase luminescence, 8 h; inhibition, % at 10 µM; actives 2% (n = 360,000); AID 1159606; in the data active = inhibition above about 50%
HIF-2a inh – inhibitors of HIF-2a; 786-0 RCC cells HIF-2a reporter, luciferase luminescence, overnight; AID 624352; inhibition, % at 18.8 µM; actives 0.72% (n = 360,000);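 active = inhibition of the luminescence signal of 40% or more relative to plate controls, in a single-dose primary screen at 18.75 µM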
Peg3 prom inh-1 – Peg3 promoter activity inhibition | AID 588405 | actives 1.7% (n = 360,000) | inhibition, % at 20 µM | HeLa PEG-Prom luciferase reporter, luminescence, overnight;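 active = inhibition of at least 50% at 20 µM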
TROY NFkB inh – inhibitors of TROY-dependent NF-kB signaling | Q293 LMP1-TROYcd NF-kB luciferase reporter, 4 h | inhibition, % at 10 µM | actives 0.98% (n = 360,000) | AID 1347056;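 active = compounds whose plate-normalised and pattern-corrected inhibition of the luciferase reporter signal at the single screening dose is 50% or more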
CF NFkB inh – inhibitors of cystic fibrosis induced NF-kB; KKLEB NF-kB-GFP reporter, PAF-induced, GFP fluorescence overnight; inhibition, % at 5 µM; actives 0.86% (n = 360,000); AID 588850;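 active = at least 50% inhibition at 5 µM, scaled per plate between neutral and stimulator controls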;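 note: PAF is a Pseudomonas aeruginosa culture filtrate used as stimulus; plate controls were PAF-stimulated DMSO wells for no effect and unstimulated DMSO wells for full effect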
KKLEB tox – reduces viability of KKLEB cystic fibrosis airway cells. AID 602141. KKLEB CF airway cells viability, ATPlite luminescence, overnight; stronger effect = lower value; cells stimulated with P. aeruginosa culture filtrate. actives 0.36% (n = 360,000). activity change (cytotoxicity), % at 5 µM;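 active = corrected activity change at or below -50% at 5 µM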
Peg3 prom inh-2 – Peg3 promoter inhibition confirmation; AID 602417; HeLa PEG-Prom luciferase reporter, luminescence, overnight; actives 84% (n = 1,300); shares compounds with Peg3 prom inh-1; inhibition, % at 20 µM;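 active = at 20 µM dose, 40% or more inhibition averaged across four replicates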
Mdm2-MdmX confirm – Mdm2/MdmX (human) interaction inhibition, confirmed. shares compounds with HIF-2a inh. SaOS-2 split-luciferase Mdm2/MdmX complementation, luminescence. inhibition, % at 8 µM. actives 99% (n = 740). AID 504601;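 active = mean inhibition of the luminescence signal across two replicates at or above 26 percent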
HIF-2a inh conf – HIF-2a inhibition, single concentration confirmation; shares compounds with HIF-2a inh; 786-0 RCC cells, HIF-2a luciferase reporter luminescence, overnight; inhibition, % at 18.8 µM; actives 56% (n = 1,800);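 active = mean inhibition across four replicates of at least 40 percent at the single tested concentration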
HIF-1a cs – counter-screen for HIF-2a inhibitors: HIF-1a inhibition in MiaPaCa-2 cells; actives 72% (n = 1,800); shares compounds with HIF-2a inh; MiaPaCa-2 HIF-1a luciferase reporter, desferoxamine, overnight; inhibition, % at 18.8 µM;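 active = mean inhibition of the reporter signal across four replicates at the single tested dose of 50% or more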
Starred values were filed as active, the others as inactive; x = not tested or not shown.

SMILES | TWEAK Fn14 block | HIF-2a inh | Peg3 prom inh-1 | TROY NFkB inh | CF NFkB inh | KKLEB tox | Peg3 prom inh-2 | HIF-2a inh conf | HIF-1a cs | others
O=C(O)c1ccc(Nc2nc3c(s2)CCCC3)cc1 | 91* | 46* | 67* | 23 | -1 | -1 | 54* | 64* | 52*
COc1cc(/C=N/O)ccc1OCc1ccc(C(=O)O)cc1 | 17 | 89* | 86* | -50 | 6 | -11 | 69* | 90* | -74
CCc1nc2c(OCc3ccccc3)cccn2c1N(C)C(=O)C(C)C | -8 | 12 | 8 | -5 | 16 | -9 | x | x | x
O=C(O)CSCC(=O)Nc1ccc(C2CCCCC2)cc1 | 92* | 81* | 71* | 83* | 2 | 3 | 77* | 95* | 94*
O=C(CCl)Nc1ccccc1Sc1ccc(Cl)cc1 | 88* | 34 | 106* | -15 | 5 | -9 | 85* | x | x | Mdm2-MdmX confirm=103*
Cc1ccccc1-n1c(-c2csc(C)c2C)n[nH]c1=S | 22 | -67 | -81 | 21 | 11 | 1 | x | x | x
CCCCCCCCN1C(=O)[C@H](CC(=O)NCCc2ccccc2OC)C[C@@]2(C(=O)OCC)CCC=C12 | x | 5 | x | x | x | x | x | x | x
CCOC(=O)Cc1csc(NC(=S)NC(=O)c2ccc(Cl)cc2)n1 | 0 | 95* | 51* | 27 | -2 | -11 | 70* | 98* | 97*
CN1C(=O)[C@H]2[C@@H](c3ccc(C(F)(F)F)cc3)N[C@]3(CCCN(Cc4ccc(Cl)cc4)C3=O)[C@H]2C1=O | -10 | 10 | 2 | -4 | -17 | -3 | x | x | x
CCCCCCCCN1C(=O)[C@H](CC(=O)NCc2cccc3ccccc23)C[C@@]2(C(=O)OC)CC(C)(C)CC=C12 | x | 15 | x | x | x | x | x | x | x
CN(C)CCN(C(=O)CCS(=O)(=O)c1ccccc1)c1nc2cc3c(cc2s1)OCO3 | 13 | -21 | -33 | -21 | 16 | -5 | x | x | x
CCc1ccc(C(=O)Nc2nc3ccccc3[nH]2)cc1 | 98* | 63* | 77* | 80* | 5 | -69* | 67* | 84* | 84*
O=C(c1ccc(Cl)cc1)N1CCCCC(Sc2nnc(-c3ccc4c(c3)OCO4)o2)C1=O (configuration not stated) | 98* | 64* | 54* | 58* | -6 | -10 | 58* | 83* | 68*
CC(C(=O)Nc1ccc2c(c1)OCO2)N(C)CC(=O)Nc1ccc(Cl)cc1 (configuration not stated) | -9 | -2 | 3 | 13 | 8 | -1 | x | x | x
Cc1ccccc1NC(=O)Nc1ccc2c(c1)CCC2 | -45 | -225 | -285 | -90 | 16 | -11 | x | x | x
O=C(Nc1ccccc1)NN(C(=O)CCl)c1ccccc1 | 69* | 58* | 100* | -4 | 70* | -34 | 92* | 67* | 90* | Mdm2-MdmX confirm=103*
CO/N=C/NC(=O)N1OC[C@@H]2COc3ccc4ccccc4c3[C@@H]21 | -9 | 17 | 13 | 11 | 9 | 4 | x | x | x
C=CCn1c(C)cc(C(=O)CN2C(=O)c3ccccc3S2(=O)=O)c1C | 104* | 95* | 93* | 88* | -14 | -5 | 96* | 99* | 104* | Mdm2-MdmX confirm=74*
NCCCNc1nc(N)c([N+](=O)[O-])c(NC2CCCCC2)n1 | 38 | 48* | 67* | 43 | 42 | -11 | 80* | 18 | 99*
Cc1c(/C(O)=C2/C(=O)C(=O)N(Cc3cccnc3)C2c2ccccn2)cnn1-c1ccccc1 (configuration not stated) | 101* | 67* | 66* | 91* | 4 | 3 | 59* | 52* | 56*
O=C(NC1CCCCC1)C(c1cccnc1)N(C(=O)CCl)c1cccc(Cl)c1 (configuration not stated) | 44 | 62* | 106* | 9 | 54* | -63* | 99* | 98* | 106* | Mdm2-MdmX confirm=103*
Cc1cc(C(=O)CN2C(=O)c3ccccc3S2(=O)=O)c(C)n1C(C)C | 93* | 76* | 68* | 84* | 8 | -3 | 74* | 86* | 82*
CC(=O)c1cccc(OCC(=O)c2cc(C)n(-c3cc(C)on3)c2C)c1 | 6 | -15 | -10 | -2 | -6 | -3 | x | x | x
CC(=O)n1cc(N(C(=O)CCl)c2ccc(C)cc2)c2ccccc21 | 56* | 56* | 109* | -30 | 93* | -103* | 101* | x | x | Mdm2-MdmX confirm=103*
COc1cccc(-c2ccc3ncnc(N(C)Cc4ccco4)c3c2)c1 | 37 | 6 | 6 | -23 | 49 | -11 | x | x | x
SMILES | TWEAK Fn14 block | HIF-2a inh | Peg3 prom inh-1 | TROY NFkB inh | CF NFkB inh | KKLEB tox | Peg3 prom inh-2 | HIF-2a inh conf | HIF-1a cs | others
Cc1ccc(S(=O)(=O)N2Cc3ccccc3CC2C(N)=O)cc1 (configuration not stated) | -16 | 13 | 2 | 9 | 24 | 1 | x | x | x
CCn1c(C)cc(C(=O)COC(=O)c2ccccc2[N+](=O)[O-])c1C | 105* | 82* | 94* | 90* | 5 | -67* | 91* | 87* | 87* | Mdm2-MdmX confirm=98*
COCCn1c(C)cc(C(=O)COC(=O)c2ccccc2Br)c1C | 105* | 48* | 78* | 92* | 14 | -36 | 69* | 42* | 76*
NC(=O)COC(=O)c1cccc2c1-c1ccccc1C2=O | -8 | 19 | 19 | -7 | 5 | 2 | x | x | x
Cc1cnc(CNC(=O)c2ccc3oc(Cc4ccc(Cl)cc4)nc3c2)cn1 | -14 | 2 | 3 | -8 | 7 | 4 | x | x | x
COc1cccc(C(=O)NCC[N+](C)(C)C)c1 | 9 | 4 | x | -6 | x | x | x | x | x
O=c1c(-c2cc3ccccc3[nH]2)nc2ccccc2n1C(CCc1ccccc1)c1nc2ccccc2[nH]1 (configuration not stated) | x | -33 | x | x | x | x | x | x | x
CCCC(=O)NC(c1ccc(OC)cc1)c1ccc2cccnc2c1O (configuration not stated) | 14 | 13 | 55* | 5 | 10 | -18 | 71* | x | x | Mdm2-MdmX confirm=86*
COc1ccc(SCC(O)Cn2c3ccccc3c3ccccc32)c(OC)c1 (configuration not stated) | 14 | -3 | x | 7 | x | x | x | x | x
COC(=O)c1cc(=O)n(Cc2ccco2)c(=Nc2ccc(F)cc2)s1 | 56* | 49* | 82* | 24 | 40 | -18 | 84* | 60* | 97*

Compound activity from PubChem BioAssay.
